Assay in all cases: DAPPL (digital affinity profiling via proximity ligation, sequencing); 10 mM Tris-HCl pH 7.5, 50 mM NaCl, 1 mM DTT, 4% glycerol, room temperature, 30 min; GST-TFs on glutathione beads, 16-mer random dsDNA library, 0.1% formaldehyde crosslink after washing; high values mean tight binding
What all share (conditions): protein: recombinant; tags: N-terminal GST; dsDNA, one strand shown

For one test, the target named is T1, FLI1 (Homo sapiens, UniProt Q01543 1-452).
T1 sequence: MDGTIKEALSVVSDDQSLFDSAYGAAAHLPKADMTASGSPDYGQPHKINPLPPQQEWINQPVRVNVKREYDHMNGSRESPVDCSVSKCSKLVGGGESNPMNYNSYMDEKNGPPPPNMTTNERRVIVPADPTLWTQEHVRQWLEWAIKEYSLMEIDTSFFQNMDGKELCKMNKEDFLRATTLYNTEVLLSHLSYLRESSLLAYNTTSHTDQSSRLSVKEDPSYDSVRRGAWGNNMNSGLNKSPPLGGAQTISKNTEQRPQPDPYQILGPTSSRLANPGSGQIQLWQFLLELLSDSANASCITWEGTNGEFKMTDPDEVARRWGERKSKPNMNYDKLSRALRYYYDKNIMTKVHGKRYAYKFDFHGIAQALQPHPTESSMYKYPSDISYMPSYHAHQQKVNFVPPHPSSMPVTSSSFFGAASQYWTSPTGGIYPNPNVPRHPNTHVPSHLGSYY
A digest of the protocol:
(§1)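 Pools were built from human transcription factors expressed in yeast as GST fusions, captured on glutathione beads and DNA-barcoded, along with a tag-only sample. Incubation with 200 nmole of a 16-mer random double-stranded DNA library lasted 30 min at room temperature in Tris/NaCl/DTT/glycerol buffer, and was followed by washing, 0.1% formaldehyde crosslinking, proximity ligation, PCR amplification and Illumina NextSeq500 sequencing. Binding signal is the quotient of each hexamer's read frequency for a factor and its frequency for the tag-only sample.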

Another test addresses T2, ELK1 (Homo sapiens, UniProt P19419 1-428).
T2 sequence: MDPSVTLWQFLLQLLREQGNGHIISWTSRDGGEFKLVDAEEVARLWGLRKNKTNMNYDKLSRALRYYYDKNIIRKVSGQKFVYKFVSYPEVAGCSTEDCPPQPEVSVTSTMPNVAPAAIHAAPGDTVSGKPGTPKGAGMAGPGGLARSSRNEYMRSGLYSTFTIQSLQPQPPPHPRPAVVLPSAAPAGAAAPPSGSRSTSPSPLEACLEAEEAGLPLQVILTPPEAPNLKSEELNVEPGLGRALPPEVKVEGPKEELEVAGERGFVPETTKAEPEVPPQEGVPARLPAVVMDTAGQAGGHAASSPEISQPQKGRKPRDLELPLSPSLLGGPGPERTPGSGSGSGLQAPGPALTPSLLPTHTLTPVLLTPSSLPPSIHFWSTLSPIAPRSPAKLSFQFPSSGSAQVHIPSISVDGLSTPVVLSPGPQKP
A digest of the protocol:
as §1

Another test addresses T3, GABPA (Homo sapiens, UniProt Q06546 1-454).
T3 sequence: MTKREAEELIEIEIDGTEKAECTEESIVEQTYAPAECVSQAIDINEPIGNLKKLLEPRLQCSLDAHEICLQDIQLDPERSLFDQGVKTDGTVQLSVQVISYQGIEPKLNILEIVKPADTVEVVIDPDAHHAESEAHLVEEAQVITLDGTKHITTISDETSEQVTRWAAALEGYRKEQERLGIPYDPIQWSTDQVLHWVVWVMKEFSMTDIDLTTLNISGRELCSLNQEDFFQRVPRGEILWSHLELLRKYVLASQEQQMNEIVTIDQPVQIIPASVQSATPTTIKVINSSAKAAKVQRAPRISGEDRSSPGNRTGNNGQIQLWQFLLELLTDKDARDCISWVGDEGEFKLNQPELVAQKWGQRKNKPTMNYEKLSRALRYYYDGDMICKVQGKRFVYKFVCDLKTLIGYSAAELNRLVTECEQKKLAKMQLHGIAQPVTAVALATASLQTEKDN
In a few lines: as §1

Another test concerns the target ELF1 (Homo sapiens, UniProt P32519 1-619). In a few lines: as §1
A further test concerns the target SPI1 (Homo sapiens, UniProt P17947 1-270). A digest of the protocol:
as §1

The target in the next test is SPIB (Homo sapiens, UniProt Q01892 1-262). In a few lines: as §1
The next test concerns the target T4, ELK3 (Homo sapiens, UniProt P41970 1-407).
T4 sequence: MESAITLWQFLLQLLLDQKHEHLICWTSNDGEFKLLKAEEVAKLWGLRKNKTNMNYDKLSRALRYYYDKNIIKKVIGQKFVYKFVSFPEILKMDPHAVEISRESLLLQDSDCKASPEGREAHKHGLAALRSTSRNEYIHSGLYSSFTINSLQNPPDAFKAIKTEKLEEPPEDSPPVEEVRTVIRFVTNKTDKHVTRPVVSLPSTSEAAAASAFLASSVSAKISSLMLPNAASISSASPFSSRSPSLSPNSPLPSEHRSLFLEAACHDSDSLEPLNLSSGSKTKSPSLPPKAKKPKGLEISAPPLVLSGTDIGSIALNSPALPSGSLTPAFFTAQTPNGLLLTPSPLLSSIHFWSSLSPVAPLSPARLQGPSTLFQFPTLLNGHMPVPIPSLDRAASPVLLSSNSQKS
A digest of the protocol: as §1

The target of another test is T5, FEV (Homo sapiens, UniProt Q99581 1-238).
T5 sequence: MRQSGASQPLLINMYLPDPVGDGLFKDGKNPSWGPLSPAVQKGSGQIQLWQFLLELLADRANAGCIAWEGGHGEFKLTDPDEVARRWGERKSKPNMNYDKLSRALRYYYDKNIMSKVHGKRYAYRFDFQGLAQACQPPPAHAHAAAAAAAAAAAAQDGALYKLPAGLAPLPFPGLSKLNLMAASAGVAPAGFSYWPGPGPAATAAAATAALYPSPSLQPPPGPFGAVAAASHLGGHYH
In a few lines:
as §1

The target in a further test is ETV5 (Homo sapiens, UniProt P41161 1-510). A digest of the protocol:
as §1

Another test addresses ELF4 (Homo sapiens, UniProt Q99607 1-663). A digest of the protocol: as §1
For the next test, the target named is ETV1 (Homo sapiens, UniProt P50549 1-477). In a few lines: as §1
A further test addresses T6, ERF (Homo sapiens, UniProt P50548 1-548).
T6 sequence: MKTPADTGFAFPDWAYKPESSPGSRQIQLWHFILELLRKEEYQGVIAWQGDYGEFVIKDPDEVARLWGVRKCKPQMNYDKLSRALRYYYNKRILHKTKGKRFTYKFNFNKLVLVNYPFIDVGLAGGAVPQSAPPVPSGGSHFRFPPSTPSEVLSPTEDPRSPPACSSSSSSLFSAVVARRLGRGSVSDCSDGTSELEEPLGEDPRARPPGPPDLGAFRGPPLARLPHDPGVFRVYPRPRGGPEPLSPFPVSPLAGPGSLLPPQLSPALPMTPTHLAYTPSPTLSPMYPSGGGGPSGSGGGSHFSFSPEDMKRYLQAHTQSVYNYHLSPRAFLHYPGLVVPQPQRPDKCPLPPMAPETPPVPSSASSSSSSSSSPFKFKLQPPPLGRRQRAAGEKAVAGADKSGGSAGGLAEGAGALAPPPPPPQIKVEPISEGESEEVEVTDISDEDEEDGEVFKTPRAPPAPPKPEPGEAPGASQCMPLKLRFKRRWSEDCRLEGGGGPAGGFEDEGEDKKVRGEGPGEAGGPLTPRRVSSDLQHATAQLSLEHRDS
A digest of the protocol:
as §1

The next test deals with T7, ETV3L (Homo sapiens, UniProt Q6ZN32 1-361).
T7 sequence: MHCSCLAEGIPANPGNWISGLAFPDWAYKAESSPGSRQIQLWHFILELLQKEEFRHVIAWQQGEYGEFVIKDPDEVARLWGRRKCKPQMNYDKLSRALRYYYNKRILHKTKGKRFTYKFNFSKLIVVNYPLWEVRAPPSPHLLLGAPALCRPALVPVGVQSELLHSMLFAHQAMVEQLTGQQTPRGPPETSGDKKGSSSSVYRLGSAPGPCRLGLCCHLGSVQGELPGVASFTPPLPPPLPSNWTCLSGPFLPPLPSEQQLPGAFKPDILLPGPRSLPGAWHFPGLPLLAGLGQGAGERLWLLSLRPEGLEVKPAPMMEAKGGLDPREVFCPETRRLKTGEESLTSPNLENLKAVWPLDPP
A digest of the protocol: as §1

A further test concerns the target T8, ETS2 (Homo sapiens, UniProt P15036 1-469).
T8 sequence: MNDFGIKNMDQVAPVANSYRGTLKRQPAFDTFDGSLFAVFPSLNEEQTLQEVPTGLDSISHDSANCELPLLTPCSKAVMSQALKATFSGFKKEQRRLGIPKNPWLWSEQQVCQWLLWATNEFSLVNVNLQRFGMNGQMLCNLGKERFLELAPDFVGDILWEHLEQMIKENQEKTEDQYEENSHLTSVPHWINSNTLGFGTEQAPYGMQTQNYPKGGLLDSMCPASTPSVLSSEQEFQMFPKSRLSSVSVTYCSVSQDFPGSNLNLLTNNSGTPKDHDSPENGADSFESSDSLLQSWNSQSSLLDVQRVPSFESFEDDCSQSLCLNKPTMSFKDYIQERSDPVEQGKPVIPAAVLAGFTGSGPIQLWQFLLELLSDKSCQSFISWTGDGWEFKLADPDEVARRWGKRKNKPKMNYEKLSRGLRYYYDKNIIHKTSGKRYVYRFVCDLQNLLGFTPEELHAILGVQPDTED
In a few lines:
as §1

A further test addresses T9, ELF5 (Homo sapiens, UniProt Q9UKW6-2 1-255).
T9 sequence: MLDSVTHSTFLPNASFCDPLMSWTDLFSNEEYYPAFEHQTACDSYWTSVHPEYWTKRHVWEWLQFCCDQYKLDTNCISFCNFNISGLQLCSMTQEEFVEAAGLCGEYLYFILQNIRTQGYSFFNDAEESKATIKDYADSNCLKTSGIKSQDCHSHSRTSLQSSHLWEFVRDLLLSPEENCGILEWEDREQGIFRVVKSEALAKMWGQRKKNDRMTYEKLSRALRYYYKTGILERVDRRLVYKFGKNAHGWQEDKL
A digest of the protocol:
as §1

The next test deals with ETV6 (Homo sapiens, UniProt P41212 1-452). In a few lines: as §1
Chain of ETV6 (P41212 whole entry): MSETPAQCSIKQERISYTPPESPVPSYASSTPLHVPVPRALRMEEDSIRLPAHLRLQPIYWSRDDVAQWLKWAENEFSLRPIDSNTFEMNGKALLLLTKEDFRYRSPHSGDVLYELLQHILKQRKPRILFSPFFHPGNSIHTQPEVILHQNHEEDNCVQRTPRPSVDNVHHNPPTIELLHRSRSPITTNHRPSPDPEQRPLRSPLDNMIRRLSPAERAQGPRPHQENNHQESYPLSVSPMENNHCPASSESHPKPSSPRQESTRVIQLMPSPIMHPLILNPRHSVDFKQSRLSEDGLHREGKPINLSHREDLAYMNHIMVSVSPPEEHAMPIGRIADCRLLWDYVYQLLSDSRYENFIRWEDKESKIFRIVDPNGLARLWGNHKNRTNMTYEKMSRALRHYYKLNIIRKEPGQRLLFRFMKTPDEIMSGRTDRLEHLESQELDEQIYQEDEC

Chain of ELF4 (Q99607 whole entry): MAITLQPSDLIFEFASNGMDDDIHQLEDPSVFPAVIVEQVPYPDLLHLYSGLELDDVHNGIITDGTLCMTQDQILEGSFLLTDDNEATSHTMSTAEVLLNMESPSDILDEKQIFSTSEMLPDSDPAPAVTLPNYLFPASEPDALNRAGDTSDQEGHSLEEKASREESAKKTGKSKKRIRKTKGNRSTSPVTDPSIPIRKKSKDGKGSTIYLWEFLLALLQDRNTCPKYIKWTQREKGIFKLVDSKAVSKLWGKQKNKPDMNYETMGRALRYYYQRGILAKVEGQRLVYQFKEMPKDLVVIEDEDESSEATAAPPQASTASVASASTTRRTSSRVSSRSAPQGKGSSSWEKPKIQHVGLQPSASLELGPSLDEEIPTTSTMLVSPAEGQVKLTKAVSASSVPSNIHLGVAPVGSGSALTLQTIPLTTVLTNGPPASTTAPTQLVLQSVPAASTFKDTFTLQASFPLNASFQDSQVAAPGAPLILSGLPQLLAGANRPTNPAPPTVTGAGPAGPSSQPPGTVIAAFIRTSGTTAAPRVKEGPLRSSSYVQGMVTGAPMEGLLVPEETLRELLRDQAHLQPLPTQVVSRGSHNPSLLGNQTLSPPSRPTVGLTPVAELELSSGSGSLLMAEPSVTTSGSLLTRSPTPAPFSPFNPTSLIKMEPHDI
Chain of ETV1 (P50549 whole entry): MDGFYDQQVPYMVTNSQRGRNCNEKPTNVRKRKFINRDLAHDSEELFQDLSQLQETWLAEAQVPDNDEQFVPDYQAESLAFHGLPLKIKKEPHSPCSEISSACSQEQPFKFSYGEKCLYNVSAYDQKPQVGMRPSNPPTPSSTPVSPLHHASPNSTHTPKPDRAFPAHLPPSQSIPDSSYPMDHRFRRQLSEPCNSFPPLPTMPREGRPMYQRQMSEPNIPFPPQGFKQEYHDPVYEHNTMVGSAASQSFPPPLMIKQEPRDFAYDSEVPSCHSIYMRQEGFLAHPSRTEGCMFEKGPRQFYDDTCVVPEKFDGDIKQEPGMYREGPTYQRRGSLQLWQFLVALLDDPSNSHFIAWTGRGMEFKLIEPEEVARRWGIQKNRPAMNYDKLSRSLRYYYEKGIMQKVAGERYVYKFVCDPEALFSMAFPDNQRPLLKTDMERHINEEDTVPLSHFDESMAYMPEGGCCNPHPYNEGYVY
Chain of ELF1 (P32519 whole entry): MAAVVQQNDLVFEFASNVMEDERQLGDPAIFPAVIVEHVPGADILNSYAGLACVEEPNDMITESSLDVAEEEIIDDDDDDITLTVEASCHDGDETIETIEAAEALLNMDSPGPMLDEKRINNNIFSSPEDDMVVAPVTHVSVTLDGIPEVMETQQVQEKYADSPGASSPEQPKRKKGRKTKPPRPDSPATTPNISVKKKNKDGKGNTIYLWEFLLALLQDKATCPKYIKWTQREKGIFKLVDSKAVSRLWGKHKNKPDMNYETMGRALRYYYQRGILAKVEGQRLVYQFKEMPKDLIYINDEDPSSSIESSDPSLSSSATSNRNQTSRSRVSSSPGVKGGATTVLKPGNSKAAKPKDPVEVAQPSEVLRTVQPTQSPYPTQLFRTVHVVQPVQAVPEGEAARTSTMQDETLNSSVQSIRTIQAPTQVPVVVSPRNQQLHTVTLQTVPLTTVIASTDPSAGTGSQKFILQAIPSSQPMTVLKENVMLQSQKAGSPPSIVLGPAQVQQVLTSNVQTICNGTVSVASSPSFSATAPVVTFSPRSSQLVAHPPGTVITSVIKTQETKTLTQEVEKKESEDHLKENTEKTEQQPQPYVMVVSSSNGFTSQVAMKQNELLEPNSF
Chain of ETV5 (P41161 whole entry): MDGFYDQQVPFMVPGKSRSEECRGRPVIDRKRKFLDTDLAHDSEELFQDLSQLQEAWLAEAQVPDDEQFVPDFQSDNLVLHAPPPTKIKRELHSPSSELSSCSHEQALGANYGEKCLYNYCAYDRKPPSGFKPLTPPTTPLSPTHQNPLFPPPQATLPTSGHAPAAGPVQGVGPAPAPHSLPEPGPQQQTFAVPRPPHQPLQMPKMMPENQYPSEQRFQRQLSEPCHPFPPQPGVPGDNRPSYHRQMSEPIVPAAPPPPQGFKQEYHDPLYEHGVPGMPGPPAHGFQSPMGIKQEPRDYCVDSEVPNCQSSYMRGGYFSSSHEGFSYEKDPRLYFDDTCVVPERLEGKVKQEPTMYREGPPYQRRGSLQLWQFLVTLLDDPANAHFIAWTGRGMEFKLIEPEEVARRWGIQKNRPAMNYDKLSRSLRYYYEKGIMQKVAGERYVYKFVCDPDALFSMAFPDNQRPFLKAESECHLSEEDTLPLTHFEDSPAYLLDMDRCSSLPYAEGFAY
Chain of SPIB (Q01892 whole entry): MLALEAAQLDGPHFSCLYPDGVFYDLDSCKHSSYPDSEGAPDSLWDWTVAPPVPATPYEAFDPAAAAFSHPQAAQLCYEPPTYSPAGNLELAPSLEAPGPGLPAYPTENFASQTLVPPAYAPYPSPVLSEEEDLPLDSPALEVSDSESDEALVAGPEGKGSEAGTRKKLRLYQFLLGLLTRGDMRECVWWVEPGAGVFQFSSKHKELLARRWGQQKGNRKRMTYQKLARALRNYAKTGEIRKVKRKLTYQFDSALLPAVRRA

CTATCA: the binding signal with FLI1 was 1.1 fold enrichment (6-mer frequency, TF over GST control); with ELK1, 1.06 fold enrichment (6-mer frequency, TF over GST control); in the test with GABPA it was 1.1 fold enrichment (6-mer frequency, TF over GST control); with ELF1 it was 1.05 fold enrichment (6-mer frequency, TF over GST control); in the test with SPI1, 1.01 fold enrichment (6-mer frequency, TF over GST control); in the test with SPIB it was 1.05 fold enrichment (6-mer frequency, TF over GST control). Besides, the binding signal with ELK3 is 1.11 fold enrichment (6-mer frequency, TF over GST control); in the test with FEV, 1.02 fold enrichment (6-mer frequency, TF over GST control); in the test with ETV5, 1.03 fold enrichment (6-mer frequency, TF over GST control); with ELF4 it was 1.15 fold enrichment (6-mer frequency, TF over GST control); with ETV1 it was 1 fold enrichment (6-mer frequency, TF over GST control); with ERF, 1.06 fold enrichment (6-mer frequency, TF over GST control). The binding signal with ETV3L was 1.09 fold enrichment (6-mer frequency, TF over GST control); in the test with ETS2, 1.04 fold enrichment (6-mer frequency, TF over GST control); with ELF5, 1.01 fold enrichment (6-mer frequency, TF over GST control); with ETV6, 1.03 fold enrichment (6-mer frequency, TF over GST control).

The values are drawn from article PMC7862700, “An all-to-all approach to the identification of sequence-specific readers for epigenetic DNA modifications on cytosine”.
